In PubChem BioAssay:
Measured potencies and affinities stand elsewhere. Activity calls are given as the source filed them. The limit is not given here; nearly all actives have IC50 up to about 0.91 µM.

target: Calcium-dependent protein kinase 4 (Plasmodium falciparum (isolate 3D7)) (UniProt Q8IBS5); assay: PfCDPK4 kinase inhibitors, biochemical, TCAMS library (AID 1159588); details: recombinant PfCDPK4, Kinase-Glo ATP depletion luminescence
Sequence (Q8IBS5 whole entry, looked up): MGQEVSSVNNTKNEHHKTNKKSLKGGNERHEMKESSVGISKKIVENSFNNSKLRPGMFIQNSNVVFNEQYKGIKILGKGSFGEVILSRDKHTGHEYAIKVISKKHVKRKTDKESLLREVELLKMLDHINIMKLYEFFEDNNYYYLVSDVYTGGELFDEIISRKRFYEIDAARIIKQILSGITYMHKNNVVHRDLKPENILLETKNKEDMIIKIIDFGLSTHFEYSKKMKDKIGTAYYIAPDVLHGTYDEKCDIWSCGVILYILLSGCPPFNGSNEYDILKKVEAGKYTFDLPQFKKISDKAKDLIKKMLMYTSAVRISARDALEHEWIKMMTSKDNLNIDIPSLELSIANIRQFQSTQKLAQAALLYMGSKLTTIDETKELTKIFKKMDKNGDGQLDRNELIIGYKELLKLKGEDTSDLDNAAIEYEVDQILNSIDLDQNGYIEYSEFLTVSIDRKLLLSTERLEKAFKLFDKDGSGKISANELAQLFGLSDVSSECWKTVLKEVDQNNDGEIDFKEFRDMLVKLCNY

outcome, inactive:
CC(C)c1ccc(NC(=O)Nc2ccc(CCNCCCc3ccccc3)cc2)cc1
CC(C)NCc1cccc(-c2cccc(NC(=O)c3cccc(Cl)c3)c2)c1
CC[C@@H]([C@@H](Cc1cc2ccccc2s1)C(=O)N[C@@H](CCCCNC(=O)OCc1ccccc1)C(=O)Nc1ccccn1)N(O)C=O
Cc1cccc2[nH]c(-c3cccc(-c4ccc(NC(=O)Nc5ccc(F)c(F)c5F)cc4)c3)nc12
C=CCNC(=O)CCCN=C(N)N
O=C(Nc1cccc(F)c1)c1ccc(C(=O)NC2CCN(CC3CCCCC3)CC2)cc1
COc1ccc(CCCc2nc(N)nc(N)c2-c2ccc(Cl)cc2)cc1
CN1CCN(CCCN(Cc2cccc(-c3ccc(CNCCc4ccccc4)cc3)c2)C(=O)c2cccs2)CC1
O=C(Nc1cccc(CN2CCN(C(=O)c3cccc(Cl)c3)CC2)c1)c1ccco1
CN1CCN(c2cccc(-c3nnc(-c4ccc(OCC(=O)NCc5ccc(C(F)(F)F)cc5)c([N+](=O)[O-])c4)o3)c2)CC1
CCn1c(-c2cc(C)on2)nc2cnc(Oc3ccc(C(=O)N4CC(=O)N(C)C4C(C)(C)C)cc3)cc21 (stereo not given)
O=C(NCCCCCCNCc1ccc(-c2ccccc2)cc1)Nc1ccc(Cl)c(Cl)c1
O=C(Nc1ccc(Oc2cccnc2)cc1)C1CCN(Cc2cc(Cl)ccc2O)CC1
CN1Cc2cc(NC(=O)/C=C/c3ccccc3Cl)ccc2C(C)(C)C1
COc1ccc2c(NN=C(C)c3ccccn3)cc(C)nc2c1
c1ccc2[nH]c(-c3ccc(-c4ccc(CN5CCC(N6CCCCC6)CC5)cc4)s3)nc2c1
Cc1cc(C)cc(OCC(O)CN(Cc2cc(Cl)cc(Cl)c2)C(=O)Nc2ccc([N+](=O)[O-])cc2)c1 (stereo not given)
O=c1cc(NCCCNCc2cc(C(F)(F)F)ccc2F)[nH]c2ccccc12
CC(NCC(O)Cn1c2ccccc2c2ccccc21)c1ccccc1 (stereo not given)
Cc1c(C(=O)N(C)C)sc2c1c(=O)n(Cc1ccccc1)c(=O)n2CC(=O)Nc1ccccc1F
C=CCC(C(=O)Nc1ccnc2ccc(OC)cc12)C1CCN(CCCCCCC)CC1 (stereo not given)
Cc1cccc(NC(=O)Nc2cccc(-c3ccc(-c4nc5ccc(C(F)(F)F)cc5[nH]4)cc3)c2)c1
CCc1cc(Cc2cnc(N)nc2N)cc(CC)c1OC
CCCCCCCN(CCCCCCC)CCCC(=O)Nc1ccnc2ccc(OC)cc12
CC(C)CCNCc1ccc(OCc2cccc(COc3ccc(CNCCC(C)C)cc3I)c2)c(I)c1
CCCCCc1cc(O)c2c(c1)OC(C)(C)C=C2C1=CCN(Cc2ccsc2)CC1
Clc1cc(Nc2ncnc3sc(C#C[C@H]4CCCN4)cc23)ccc1OCc1cccnc1Cl
Oc1ccc(CCCNc2nc(NCc3cccc4ccccc34)nc(N3CCCNCC3)n2)cc1
Cc1noc(C)c1-c1ccc2c(Nc3ccccc3C(C)(C)C)c(C(=O)NCc3ccc4c(c3)OCO4)cnc2c1
CCN(CC)CCOc1ccc(C(O)(C#CC(O)(c2ccccc2)c2ccc(OCCN(CC)CC)cc2)c2ccccc2)cc1 (stereo not given)
COc1ccc(-n2ncc(C(=O)N3CCC4(C3)C(=O)N(c3ccccc3)c3ccccc34)c2C)cc1 (stereo not given)
O=S(=O)(Nc1cccc(CCN2CCC(N3CCCCC3)CC2)c1)c1ccc2c(c1)OCCO2
CN1CCN(CC(=O)Nc2ccc(-c3cccc(-c4nc5ccc(F)cc5[nH]4)c3)cc2)CC1
CC(C)(C)NC(=O)c1ccc(Oc2ccc(OC(F)(F)F)cc2)c(NC(=O)C(C)(C)C)c1
CCCCCN1CCCC(CNS(=O)(=O)c2cccc(C(=O)Nc3ccc(C(F)(F)F)cc3)c2)C1 (stereo not given)
O=C(NCCNc1ccnc(NCc2ccc(F)cc2)n1)c1cc2ccccc2s1
NC1CCN(Cc2cccc(-c3ccc(-c4nc5ccccc5[nH]4)s3)c2)C1 (stereo not given)
Cc1[nH]c(C)c(-c2ccc(OCc3cccc(C(F)(F)F)c3)nc2)c(=O)c1Br
CCSc1nnc(C2CCCN(CC(=O)Nc3cc(C(F)(F)F)ccc3Cl)C2)n1CC (stereo not given)
Cc1cc(NN=Cc2cccc(F)c2)c2ccc(F)cc2n1
